Bioassay records (PubChem BioAssay)
VDR inhibitor – vitamin D3 receptor (human) inhibition; 400,000 compounds, 0.93% hits; Potency, µM, inactives show max response, negative = inhibition, hits mostly inhibitors; P11473; VDR-SRC2-3 peptide fluorescence polarization, 2 h; also: potency is read from the fitted curve at half-maximal effect; % is scaled to controls: 0 for no effect and ±100 for the full control effect
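VDR–SRC2-3 interaction, FP format. Cmpds 23 nl via pintool, brief spin, 2 h ambient incubation.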
hERG WT inh – blocks the wildtype human KCNH2 potassium channel; U2OS, BacMam KCNH2, thallium flux FluxOr; stronger effect = lower value; 340,000 compounds, 0.37% hits; AID 720551; activity change, % at 1.84 µM;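 active = maximum activity change below -70%; inconclusive = maximum activity change between -70% and -50%; inactive = maximum activity change above -50%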; also: % is scaled to controls: 0 for no effect and ±100 for the full control effect
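U2OS cells were transduced with wild-type KCNH2 virus (2.03 x 10^8 / mL) for 4 h at room temperature, then cultured overnight at 37 C. Thallium flux was read with FluxOr dye. Rate constants were normalized to DMSO controls.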
CBFb-RUNX1 inh – inhibitors of human CBF-beta and RUNX1 interaction; Q01196+Q13951; AlphaScreen CBFb-His/RUNX1-biotin binding, biochemical; Potency, µM (highest dose often 59.8 µM), without a hit: at the top dose activity, negative = inhibition, usual class: inhibitors; 230,000 tested, under 10 active; also: % of control where 0% means no effect
Target sequence (Q01196 whole entry, looked up): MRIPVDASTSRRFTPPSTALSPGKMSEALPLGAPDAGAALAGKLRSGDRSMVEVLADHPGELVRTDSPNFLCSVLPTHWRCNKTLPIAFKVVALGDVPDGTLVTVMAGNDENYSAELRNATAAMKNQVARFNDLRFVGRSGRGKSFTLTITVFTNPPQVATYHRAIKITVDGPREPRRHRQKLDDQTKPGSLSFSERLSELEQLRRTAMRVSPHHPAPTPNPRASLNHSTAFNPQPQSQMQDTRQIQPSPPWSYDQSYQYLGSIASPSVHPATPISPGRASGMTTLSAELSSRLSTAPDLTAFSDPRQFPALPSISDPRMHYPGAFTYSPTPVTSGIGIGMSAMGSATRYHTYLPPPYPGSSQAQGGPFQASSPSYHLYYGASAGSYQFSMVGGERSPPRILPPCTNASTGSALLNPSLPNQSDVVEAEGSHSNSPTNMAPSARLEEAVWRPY
Target sequence (Q13951 whole entry, looked up): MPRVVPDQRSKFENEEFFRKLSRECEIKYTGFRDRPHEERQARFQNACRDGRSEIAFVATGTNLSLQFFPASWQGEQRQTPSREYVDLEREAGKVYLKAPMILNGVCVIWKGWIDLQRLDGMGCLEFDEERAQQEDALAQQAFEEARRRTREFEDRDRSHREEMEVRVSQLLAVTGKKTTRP
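Proteins preincubated together for 20 min at RT before compound addition; 15 min later, nickel and streptavidin beads were added and left 90 min prior to AlphaScreen measurement.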
PLK1 PBD block – inhibitors of human PLK1 polo-box domain binding; 360,000 compounds, 2.8% hits; AID 720504; Potency, µM, without a hit: max response, negative = inhibition, usual class: inhibitors; Plk1 PBD binding of FITC phosphopeptide, fluorescence polarization; P53350; also: potency is read from the fitted curve at half-maximal effect; series mostly up to about 57 µM; % is scaled to controls: 0 for no effect and ±100 for the full control effect; nearly all actives have a fitted effect of over 65% in size
KCNH2 3.1 inh – inhibitors of human KCNH2 3.1 potassium channel isoform. U2OS KCNH2 3.1, thallium flux FluxOr; stronger effect = lower value. activity change, % (tested at about 1.8 µM). 340,000 compounds, 0.95% hits;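 active = maximum activity change below -70%; inconclusive = maximum activity change from -70% to -50%; inactive = maximum activity change above -50%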;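 also: thallium influx rate constant from kinetic fluorescence after stimulation buffer; % is scaled to controls: 0 for no effect and ±100 for the full control effect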
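Normalized rate constant (relative to positive and negative DMSO controls) derived from a 2 min kinetic fluorescence read after stimulation; U2OS cells expressing the 3.1 isoform via virus at 1.77 x 10^8 /mL.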
MBNL1 CUG block – blocks human MBNL1 binding to CUG repeat RNA | Q9NR56 | TR-FRET MBNL1-His/biotin-(CUG)12 binding, 665/545 ratio | Potency, µM (highest dose often 57.5 µM), for the others: at the top dose activity change, negative = inhibition, actives largely listed as inhibitors | 280,000 compounds, 0.036% hits; active = well fitted inhibition curve with a large enough effect in the signal ratio, with a control signal flat, not every such curve was filed as active; inconclusive = small, poorly fitted or top-dose-only effect, or effect the other way, or a change in a side signal; inactive = no such curve, though single readings can be large or run the other way; the % refers to the signal ratio; also: potency is read from the fitted curve at half-maximal effect; % is scaled to controls: 0 for no effect and ±100 for the full control effect
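Ratiometric TR-FRET (665 over 545 nm, excitation 340 nm) tracks disruption of MBNL1-His/biotin-(CUG)12 complex after 60 min at room temperature, with compounds at 92 nM to 58 uM final.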
An asterisk follows results filed as active; ? = inconclusive; · = not tested or not shown. Most compounds without a hit are left out; they make up all but 3.8% or so of the library. Unless noted, calls follow the shape of the dose curve; as a rule, active = well fitted curve in the direction sought with a large enough effect; inconclusive = small, poorly fitted or top-dose-only effect, or another doubt; inactive = no such curve, though single readings can be large; an effect the other way counts as inactive or inconclusive.

SMILES | VDR inhibitor | hERG WT inh | CBFb-RUNX1 inh | PLK1 PBD block | KCNH2 3.1 inh | MBNL1 CUG block
CCc1ccc(Sc2cc(C(=O)NCCCN3CCCC(C)C3)c3ccccc3n2)cc1 (stereo unspecified) | 1.9% | · | · | · | · | ·
Cc1ccccc1-c1cc(C(=O)Nc2sc(C)c(C)c2C(N)=O)c2ccccc2n1 | -1.2% | -7.3 | -3.2% | 26.7µM* | -13.1 | 2.9%
CC1CN(C(=O)N2CCC(C(=O)NC3CCCCCC3)CC2)c2cc(Cl)ccc2O1 (stereo unspecified) | 0.4% | · | · | · | · | ·
O=C(O)CCC(=O)Nc1ccc(SSc2ccc(NC(=O)CCC(=O)O)cc2)cc1 | ? | -9.4 | · | 0.947µM* | 22.8 | -3.4%
CN(C)c1ccc(/C=C(/NC(=O)c2ccccc2)C(=O)NCCCn2ccnc2)cc1 | 6.0% | 24.8 | · | 5.1% | 4.8 | ?
Cc1ccc(S(=O)(=O)N2CCN(c3cc(-c4cccs4)nc4ccccc34)CC2)cc1 | -19.1% | · | · | · | · | ·
O=C(NCC(=O)N1CCCCCCC1)c1ccc(Cl)cc1 | -37.2% | 19.1 | · | -2.3% | 1.5 | ·
CCc1c(C)sc2c1CCN(Cc1ccc(F)cc1)C2c1ccccc1 (stereo unspecified) | 13.9% | · | · | · | · | ·
COc1ccc(C(=O)N2CCN(c3nc4c(C)c(Cl)ccc4s3)CC2)c(OC)c1 | -3.1% | · | · | · | · | ·
CCOC(=O)c1nc(Nc2cccc(C)c2)c2ccccc2n1 | -25.8% | -19.1 | 6.4% | 21.2µM* | 1.1 | ·
CCN1C(=O)C2(c3ccccc31)c1c(oc3ccc(F)cc3c1=O)C(=O)N2CCCOC (stereo unspecified) | 0.7% | · | · | · | · | ·
O=[N+]([O-])c1ccc(CN2CCN(c3ccc4ccccc4n3)CC2)cc1 | 5.6% | ? | 4.0% | -5.3% | -99.3* | -4.1%
CCCCn1c(O)c(N=NC(=O)c2ccccc2NS(=O)(=O)c2cccs2)c2ccccc21 | -17.7% | -9.7 | -6.0% | -9.3% | -5.4 | -1.3%
COc1ccccc1NC(=O)CCc1nc2ccccc2s1 | ? | 14.7 | 12.2% | 21.2µM* | -10.9 | -2.7%
C/C=C1\COC(C(=O)NC)(C(F)(F)F)C=C1C=C1CCCCC1 (stereo unspecified) | ? | · | 9.7% | · | · | ·
O=C(O)CSc1nnc(-c2ccccc2)c(-c2ccccc2)n1 | ? | -4.4 | 5.6% | 9.47µM* | -13.2 | 6.7%
Cc1cccc(N(C)c2nc3ccc(C)cc3n3cnnc23)c1 | -8.1% | · | · | · | · | ·
COc1ccc(-c2cn3cccnc3n2)cc1NC(=O)Nc1cc(C)ccc1C | 3.0% | · | · | · | · | ·
O=C(Cn1cnc2c(OCc3ccccc3)ncnc21)NCc1ccccc1 | ? | -5.9 | · | 23.8µM* | 6.2 | ·
Cc1nnc(N2CCN(c3ccccc3F)CC2)c2c1nnn2Cc1ccccc1Cl | 10.4% | · | · | · | · | ·
O=C(CSc1nc(-c2ccccc2)ns1)NCC1CCCO1 (stereo unspecified) | -27.8% | -7.8 | · | 15µM* | -15.4 | 3.9%
O=C1NC(=S)S/C1=C\c1ccc(SCc2ccccc2)o1 | ? | -23.8 | ? | 26.7µM* | -9.0 | ·
NC(=O)C1CC(=O)N(c2ccc(OCc3ccc(Cl)cc3)cc2)C1 (stereo unspecified) | ? | · | 1.8% | 5.97µM* | -4.4 | -6.4%
CCOC(=O)c1ccc(OS(=O)(=O)c2ccccc2)c(OC)c1 | ? | -0.3 | 20.8% | 26.7µM* | -11.0 | ?
O=C(CCSc1nc(-c2ccco2)cc(C(F)(F)F)n1)Nc1ccc2c(c1)OCO2 | 3.7% | -15.1 | 2.1% | -4.2% | -7.1 | 8.5%
SMILES | VDR inhibitor | hERG WT inh | CBFb-RUNX1 inh | PLK1 PBD block | KCNH2 3.1 inh | MBNL1 CUG block
CN(CCC(=O)Nc1ccc2c(c1)OCO2)Cc1ccccc1 | 3.2% | 4.7 | 0.3% | -4.4% | -0.9 | -9.0%
CC(NC(=O)/C(C#N)=C/c1ccc([N+](=O)[O-])o1)c1ccccc1 (stereo unspecified) | 25.1µM* | 1.6 | · | 23.8µM* | -10.9 | 20.7%
CN(C)CCCn1c(=S)[nH]c2sc3c(c2c1=O)CCCC3 | ? | -5.8 | · | 18.9µM* | -11.0 | 3.5%
O=C(C[n+]1cc(Br)cc(Br)c1)c1cccc([N+](=O)[O-])c1 | -27.3% | -9.5 | -0.7% | -20.9% | -79.9* | ?
COc1cccc(OCCNCc2ccccc2)c1 | ? | -1.0 | · | 16.8µM* | 17.2 | 6.1%
O=C(NCc1ccccc1)c1ccc2c(c1)N(Cc1ccc(F)cc1)CCS2 | -14.6% | · | · | · | · | ·
C/[N+]([O-])=C\c1cccc(OCCN2CCN(c3ncc(C(F)(F)F)cc3Cl)CC2)c1 | -3.3% | 41.2 | · | 11.9µM* | -37.7 | 6.0%
O=C(O)c1cccc(N2C(=O)C3CC=C(Cl)CC3C2=O)c1 (stereo unspecified) | ? | 1.5 | -12.8% | 23.8µM* | 0.7 | 3.4%
COc1ccc(C(=O)Nc2ccc(-c3cc4ccccc4oc3=O)c(C)c2)cc1Br | -6.1% | · | · | · | · | ·
CN(CCCc1cnc[nH]1)C(=S)NCCCN(Cc1ccc(Cl)cc1)c1ccc(Br)cn1 | -10.2% | · | · | · | · | ·
O=C(CCn1c(=O)c2sccc2n(CC(=O)Nc2ccccc2)c1=O)NCc1ccccc1Cl | -18.5% | · | · | · | · | ·
Cn1cccc1C(=O)NCCc1ccccc1 | 2.2% | 15.8 | · | -10.7% | 11.0 | -2.5%
Cc1cc(OC(=O)c2ccco2)c(Sc2ccccc2[N+](=O)[O-])c(=O)o1 | ? | -2.3 | -4.7% | 5.32µM* | 1.9 | ?
COC(=O)c1cc(NC(=O)c2nn(C)c3c2CSc2ccccc2-3)cc(C(=O)OC)c1 | -5.8% | · | · | · | · | ·
CCOc1ccc(C2CC(c3ccccc3C)n3nc(N)nc3N2)cc1 (stereo unspecified) | ? | 20.5 | 6.2% | 21.2µM* | 8.1 | -10.9%
Cc1ccc2nc(N3C(=O)C(O)=C(C(=O)c4ccc(C)o4)C3c3ccco3)sc2c1 (stereo unspecified) | ? | -0.8 | · | ? | 4.4 | ·
COC(=O)c1ccccc1NC(=O)CCS(=O)(=O)c1ccc(Br)cc1 | ? | -8.2 | ? | 11.9µM* | 3.1 | -6.0%
CN(C)c1ccc(N/C=C/C(=O)c2ccc(F)cc2)cc1 | ? | 5.2 | -25.8% | 9.1% | -4.1 | 14.7%
